Only some compounds are listed: those with a hit (about 3.1% of all), similar ones and a draw of the others.
TSHR antagonist = human thyrotropin receptor antagonism; 0.2% of 330,000 active; P16473; activity change, negative = inhibition, % at 11.5 µM; TSHR-expressing cells, TSH-stimulated cAMP HTRF, 2 h; stronger effect = lower value;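 active = activity change below a set negative limit, meaning inhibition stronger than a set level, cut at about -70% in these data; inconclusive = activity change between two set negative limits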; also: % is scaled to controls: 0 for no effect and ±100 for the full control effect
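Cell-based HTRF cAMP assay; TSHR cells + compound, TSH EC80 (4nM final), 2 h, 37 deg C. Lysis with anti-cAMP cryptate and cAMP-d2, 30 min RT, read 665/620 nm.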
PLK1 PBD block = PLK1 (human) polo-box domain binding inhibition | P53350 | 2.8% of 360,000 active | AID 720504 | Plk1 PBD binding of FITC phosphopeptide, fluorescence polarization | Potency, µM, for the others: max response, negative = inhibition, most hits filed as inhibitors; also: potency is read from the fitted curve at half-maximal effect; series mostly up to about 57 µM; % is scaled to controls: 0 for no effect and ±100 for the full control effect; nearly all actives have a fitted effect of over 65% in size
VDR inhibitor = inhibitors of human vitamin D receptor. VDR-SRC2-3 peptide fluorescence polarization, 2 h. Potency, µM, without a hit: max response, negative = inhibition, hits mostly inhibitors. 0.93% of 400,000 active; also: potency is read from the fitted curve at half-maximal effect; % is scaled to controls: 0 for no effect and ±100 for the full control effect
Target sequence (P11473 whole entry, looked up): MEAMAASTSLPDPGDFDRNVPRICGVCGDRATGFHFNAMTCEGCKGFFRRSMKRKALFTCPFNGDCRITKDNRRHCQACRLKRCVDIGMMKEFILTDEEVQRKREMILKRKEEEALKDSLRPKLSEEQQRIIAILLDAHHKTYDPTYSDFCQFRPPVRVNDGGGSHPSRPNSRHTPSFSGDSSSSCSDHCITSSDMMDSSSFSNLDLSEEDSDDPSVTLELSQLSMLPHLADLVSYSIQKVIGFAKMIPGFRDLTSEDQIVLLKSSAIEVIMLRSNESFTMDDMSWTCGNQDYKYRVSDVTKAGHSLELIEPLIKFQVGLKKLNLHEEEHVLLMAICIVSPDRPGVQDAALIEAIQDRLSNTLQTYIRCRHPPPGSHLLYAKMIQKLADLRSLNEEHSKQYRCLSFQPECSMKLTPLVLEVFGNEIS
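Reagent solutions, kept cold and dark, are dispensed first; compounds are then pinned in at 23 nl, plates briefly spun, and incubated 2 h at ambient temperature. Inhibition of VDR–SRC2-3 peptide binding is read by fluorescence polarization.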
TSG101-PTAP inh = blocks PTAP/TSG101 interaction to inhibit HIV-1 budding. Q99816. Fluorescence polarization, FITC-PTAP peptide / Tsg101 binding. Potency, µM (highest dose often 115 µM), inactives show at the highest dose activity change, negative = inhibition, hits mostly inhibitors. 340,000 tested, under 10 active. AID 493005; active = well fitted inhibition curve with a large enough effect in the main read-out, with a control signal flat, not every such curve was filed as active; inconclusive = small, poorly fitted or top-dose-only effect, or effect the other way, or a change in a side signal; inactive = no such curve, though single readings can be large or run the other way; also: potency is read from the fitted curve at half-maximal effect; % of control where 0% means no effect
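FP read-out: FITC-PTAP peptide, 50 nM final, binding Tsg101 binding domain, 10 uM final; 20 min, r.t.; 10 mM HEPES pH 7.5, 0.15 M NaCl, 0.01% Tween 20, 3 mM EDTA, 0.1 mM TCEP.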
uPA generation = blocks generation of uPA at the cell surface; 0.31% of 330,000 active; cell surface uPA generation assay, qHTS; AID 540303; Potency, µM (doses to about 38.3 µM), inactives show top-dose activity change, negative = inhibition, hits mostly inhibitors; active = well fitted inhibition curve with a large enough effect; inconclusive = small, poorly fitted or top-dose-only effect; inactive = no such curve, though single readings can be large or run the other way; tested in mouse RAW 264.7 cells; also: potency is read from the fitted curve at half-maximal effect; % is scaled to controls: 0 for no effect and ±100 for the full control effect; nearly all actives have a fitted effect of over 55% in size
* hit, by the source's call; ? = inconclusive; nt = no result given; ! = repeats disagree. Unless noted, calls follow the shape of the dose curve; as a rule, active = well fitted curve in the direction sought with a large enough effect; inconclusive = small, poorly fitted or top-dose-only effect, or another doubt; inactive = no such curve, though single readings can be large; an effect the other way counts as inactive or inconclusive.

SMILES	TSHR antagonist	PLK1 PBD block	VDR inhibitor	TSG101-PTAP inh	uPA generation
COC(=O)c1ccc(CNC(=O)C2CCC(=O)N(CCCc3ccccc3)C2)cc1 (centres undefined)	17	3.4µM*	?	-8%	-3%
COc1cccc(-c2cc(C(F)(F)F)c(C#N)c(=O)[nH]2)c1	-3	24µM*	71µM*	-3%	2%
N#CCN1CCC(c2cc(-c3ccco3)n[nH]2)CC1	-2	30µM*	-22%	-6%	-3%
COc1ccc(N(CC(=O)Nc2ccccc2C)S(=O)(=O)c2ccccc2[N+](=O)[O-])c(OC)c1	-16	7.5µM*	?	0%	-1%
CCOC(=O)C1=C(CSc2nc(C)ccc2C#N)OC(N)=C(C#N)C1c1cccc(OC)c1OC (centres undefined)	-10	21µM*	15%	1%	-6%
Nc1ccccc1C(=O)C[C@@H](N)C(=O)O	nt	nt	8%	nt	nt
CCc1ccc(-n2c(=O)c3sc4ccccc4c3n(CC(=O)NC3CCCCC3)c2=O)cc1	nt	nt	-2%	nt	nt
NS(=O)(=O)Oc1ccccc1	4	-11%	-9%	-3%	3%
S=C(c1c[nH]c2ccccc12)N1CCOCC1	-4	15µM*	-1%	-2%	nt
CCOC(=O)c1cc(-c2ccccc2)sc1N	3	12µM*	?	0%	-7%
COc1cc(C(=O)ON=C2C(C)=CC(=O)C=C2C)cc(OC)c1OC	0	?	89µM*	-5%	nt
COc1cccc(C2CC(=O)Nc3cc4c(cc32)CCC4)c1 (centres undefined)	-3	0%	-5%	-3%	11µM*
CC(=O)Nc1cccc(NC(=O)C2CCCO2)c1 (centres undefined)	nt	3%	nt	nt	nt
COc1cc(N/N=C/c2ccccc2O)ncn1	-5	-14%	-18%	-3%	-6%
COc1cc(/C=C(/C#N)C(=O)Nc2ccccc2)c(Br)cc1OCc1ccc(C(=O)O)cc1	-17	24µM*	50µM*	-6%	0%
O=C(O)CSc1nnc(Cn2nnc3ccccc32)n1CCc1ccccc1	8	-15%	2%	-6%	-1%
COc1ccc(Cl)cc1N(CC(=O)NCCSc1ccccn1)S(=O)(=O)c1ccccc1	-3	0%	-4%	-4%	0%
Cc1ccc(N(Cc2cc3cccc(C)c3[nH]c2=O)S(=O)(=O)c2ccccc2)c(C)c1	-7	15µM*	?	-4%	-17%
O=C(O)/C=C/C(=O)NCCc1ccccc1	21	4%	-9%	0%	-1%
Cc1ccccc1C(=O)c1c[nH]c(C(=O)NCc2cccs2)c1	-12	27µM*	-7%	-4%	0%
CC1(Cc2ccc3c(c2)OCO3)C(=O)Nc2c(Cl)ccc(Cl)c21 (centres undefined)	nt	-2%	nt	nt	nt
Cc1ccc(-c2csc(-c3ccncc3)n2)cc1	-6	0%	-10%	-6%	7%
Oc1cnc2ccccc2c1CN1CCOCC1	1	-9%	-1%	5%	5%
O=c1c(-c2cc(F)cc(F)c2)nc2cnc(Nc3ccccc3)nc2n1C[C@H]1CCCO1	nt	nt	7%	nt	nt
Cc1cc(C)nc(SCCN(C)C)n1	-2	8%	14%	2%	3%
SMILES	TSHR antagonist	PLK1 PBD block	VDR inhibitor	TSG101-PTAP inh	uPA generation
O=C(CSc1cn(CCNC(=O)c2c(F)cccc2F)c2ccccc12)Nc1ccc2c(c1)OCCO2	nt	nt	-4%	nt	nt
CC(O)(c1cccc(F)c1)c1nc(-c2ccc(S(C)(=O)=O)cc2)cs1 (centres undefined)	nt	0%	nt	nt	nt
O=c1c2ccccc2sn1-c1cccc(Cl)c1	nt	3µM*	nt	nt	nt
COC(=O)CSc1cc(C(=O)c2nccn2C)c2ccccc2n1	-6	-12%	-7%	-2%	-1%
CCOCCCNCc1ccc(OC)c(OC)c1	-5	-3%	0%	-1%	1%
CC#CC#Cc1cccc(=O)o1	8	-12%	-7%	-1%	5µM*
CCOc1ccc(OCC)c(NC(=O)CN2CCN(C(=O)c3ccco3)CC2)c1	-2	21µM*	-17%	2%	6%
O=C(O)CSc1nnc(CNc2ccc(Cl)cc2)n1Cc1ccccc1	-11	27µM*	?	-3%	0%
O=C(O)COc1ccc(/C=C/C(=O)c2ccc3ccccc3c2)cc1	3	-29%	28µM*	0%	-16%
O=C(N/N=C/c1c[nH]c2ccccc12)c1[nH]c2ccc(Br)cc2c1-c1ccccc1	12	8.4µM*	-16%	-1%	?
O=S(=O)(c1ccc(OC(F)(F)F)cc1)N1CCC(O)(c2cccc(C(F)(F)F)c2)CC1	-23	27µM*	?	2%	-15%
CCOc1ccc(NC(=O)CN2CCc3cc4c(cc3C2)OCCCO4)cc1OCC	0	30µM*	-25%	2%	5%
COc1ccccc1C(=O)OCC(=O)NC12CC3CC(CC(C3)C1)C2	-19	-3%	9%	-3%	13%
O=C(NCc1ccncc1)c1ccc(Oc2ccccc2)cc1	-13	11µM*	-26%	-2%	4%
O=C(Nc1ccc2c(c1)CCC2)c1cnc(Cl)c(Cl)c1	-8	21µM*	3%	-3%	-9%
Cc1cc(C)cc(N2CCn3c2nc2c3c(=O)n(CCCc3ccccc3)c(=O)n2C)c1	nt	nt	0%	nt	nt
O=C(/C=C/c1ccccc1)NC(=S)Nc1ccc(N2CCOCC2)cc1	2	-12%	2%	-4%	-16%
Cc1nc(N2N=C(c3ccc(Cl)cc3)CC2c2ccco2)sc1C(=O)N(C)C (centres undefined)	-1	-14%	8%	0%	-4%
N#C/C(=C\c1ccc(OCc2ccccc2)cc1)C(=O)Nc1ccc(C(=O)O)cc1	-21	21µM*	5%	-8%	-2%
O=C(O)/C=C\C(=O)Nc1ccc(Oc2ccccc2)cc1	3	-2%	12%	-3%	-5%
N#Cc1cc2c(nc1SCc1cccnc1)CCC2	-9	-23%	6%	-2%	2%
Cc1cccc(N2CCN(C(=O)Cc3cn(C)c4ccccc34)CC2)c1C	10	12µM*	20µM*	-9%	-10%
COc1cccc(NC(=O)Nc2nc(-c3ccc(OC)c(OC)c3)cs2)c1	-94*	-12%	-6%	-3%	-15%
CCCCOC(=O)c1ccc(NC2=NS(=O)(=O)c3ccccc32)cc1	nt	nt	-2%	nt	nt
